According to PubChem BioAssay (EPA / NIEHS):
Results filed as inconclusive are left out. Calls of active or inactive are those of the source. The calls were made as follows, unless noted: active = hit-call score of the fitted dose curve at least 0.9, where 1 is the maximum; inactive = score below 0.9.

Assays:
[1] = ACEA_ER_80hr: ACEA Biosciences xCELLigence Real-Time Cell Analysis on Estrogen Receptor Agonism for Proliferation (AID 2282667; active = hit-call score of the fitted dose curve at least 0.9, where 1 is the maximum); settings: T47D proliferation, impedance (xCELLigence), 80 h
How it was run: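 Real-time impedance growth kinetics of human T-47D breast cells read 80 h after dosing, gain-of-signal fitted relative to DMSO. Compounds: 1:4 serial series, top final concentration 100 uM, n = 2.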

[2] = APR_HepG2_CellCycleArrest_24hr: Apredica 24-hour HepG2 Assay for Cell Cycle Arrest (AID 2282905); settings: imaging, actives raise or lower the signal;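 also: cell cycle arrest scored as ratio of 2N to 4N nuclear DNA content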
How it was run: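 Cell cycle arrest is scored from nuclear DNA content measured by high-content imaging of Hoechst 33342-stained HepG2 cells following 24-hour treatment at ten concentrations up to 200 uM, with DMSO as baseline.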

[3] = APR_HepG2_NuclearSize_24hr: Apredica 24-hour HepG2 Assay for Nuclear Size (AID 2282907); settings: high-content imaging, actives raise or lower the signal
How it was run: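 Compounds in DMSO (final 0.5%) were added to human HepG2 hepatoma cells at ten concentrations up to 200 uM for 24 hr. Fixed nuclei were stained with Hoechst 33342, and nuclear diameter was quantified from automated images.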

[4] = APR_HepG2_CellLoss_24hr: Apredica 24-hour HepG2 Assay for Cell Loss (AID 2282908); settings: high-content imaging;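 as to AC50: fit in both directions so a hit may be cell loss or gain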
How it was run: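 Cell number is quantified by fluorescence imaging of Hoechst 33342-stained nuclei following dosing at 0.39–200 uM in 0.5% DMSO. Curves are fitted in both directions from the DMSO baseline.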

[5] = APR_HepG2_MicrotubuleCSK_24hr: Apredica 24-hour HepG2 Assay for Microtubule CSK Stabilty (AID 2282909); settings: HepG2 microtubule cytoskeleton imaging, actives raise or lower the signal
How it was run: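 Steps: dose HepG2 for 24 h (0.39–200 uM, 0.5% DMSO); fix 30 min in 3.7% formaldehyde at room temperature; permeabilize; stain alpha-tubulin 60 min; image microtubule cytoskeleton at 20x. Signal change fitted in both directions relative to DMSO.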

[6] = APR_HepG2_MitoticArrest_24hr: Apredica 24-hour HepG2 Assay for Mitotic Arrest (AID 2282910); settings: high-content imaging, actives raise or lower the signal
How it was run: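 HepG2 cells, 24 h exposure at 0.39-200 uM (10 concentrations, duplicate, 0.5% DMSO). Fixed, stained for phospho-histone H3 with Hoechst; imaged by high-content microscopy, bidirectional fit versus DMSO.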

[7] = APR_HepG2_MitoMembPot_24hr: Apredica 24-hour HepG2 Assay for Mitochondrial Membrane Potential (AID 2282911); settings: imaging, actives raise or lower the signal
How it was run: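 Mitochondrial membrane potential imaged via MitoTracker Red CMXRos (250 nM, 30 min pre-fixation) in fixed HepG2 cells with Hoechst nuclear identification. Ten concentrations 0.39–200 uM, 24 h treatment, 0.5% DMSO; CCCP as positive control.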

[8] = APR_HepG2_MitoMass_24hr: Apredica 24-hour HepG2 Assay for Mitochondrial Mass (AID 2282912); settings: high-content imaging, actives raise or lower the signal
How it was run: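 The liver line HepG2 was dosed in duplicate across a 0.39–200 uM series, with final DMSO held at 0.5% v/v, and harvested at 24 hr. High-content imaging measured mitochondrial dye staining.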

[9] = APR_HepG2_CellCycleArrest_72hr: Apredica 72-hour HepG2 Assay for Cell Cycle Arrest (AID 2282914); settings: high-content imaging, actives raise or lower the signal
How it was run: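 Read-out: nuclear DNA content from Hoechst 33342 high-content imaging (20x, six fields/well) after 3.7% formaldehyde fixation, fitted bidirectionally against DMSO. Treatment was 72 h in HepG2, ten concentrations 0.39–200 uM, duplicate, 0.5% DMSO.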

[10] = APR_HepG2_CellLoss_72hr: Apredica 72-hour HepG2 Assay for Cell Loss (AID 2282915); settings: high-content imaging
How it was run: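 HepG2 cells exposed 72 h to compound at 0.39–200 uM (10 concentrations, duplicate) in 0.5% DMSO. Fixed with 3.7% formaldehyde and Hoechst 33342-stained. Imaged at 20x; nuclear count gives cell number, fitted bidirectionally versus DMSO.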

[11] = APR_HepG2_P-H2AX_72hr: Apredica 72-hour HepG2 Assay for H2AX Phosphorylation (AID 2282916); settings: imaging, actives raise or lower the signal;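 also: phospho-histone H2A.x immunostain intensity per cell marking DNA damage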
How it was run: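 Following 72 hr treatment with 0.39–200 uM compound, HepG2 cells were formaldehyde-fixed, permeabilized and stained for phospho-H2A.x; signal was measured by high-content imaging and fitted bidirectionally against DMSO controls.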

[12] = APR_HepG2_MitoticArrest_72hr: Apredica 72-hour HepG2 Assay for Mitotic Arrest (AID 2282918); settings: high-content imaging, actives raise or lower the signal
How it was run: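 High-content imaging of fixed human HepG2 cells after 72 h compound exposure (0.39–200 uM, duplicates, 0.5% DMSO); mitotic arrest scored from phospho-histone H3 and nuclear Hoechst staining relative to DMSO.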

[13] = APR_HepG2_P-H2AX_24hr: Apredica 24-hour HepG2 Assay for H2AX Phosphorylation (AID 2282920); settings: high-content imaging, actives raise or lower the signal
How it was run: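 High-content imaging of phospho-histone H2A.x immunofluorescence, nuclei counterstained with Hoechst 33342, in fixed HepG2 cells. Compounds ran 0.39–200 uM in duplicate for 24 h, final DMSO 0.5%. Signal change fitted both directions against DMSO.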

[14] = APR_HepG2_StressKinase_72hr: Apredica 72-hour HepG2 Assay for Stress Kinase (AID 2282921); settings: HepG2 stress kinase (phospho-c-Jun) imaging, actives raise or lower the signal
How it was run: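 Fluorescence intensity of Cy3-tagged anti-phospho-c-Jun antibody, quantified per cell from Hoechst-defined nuclei across six images per well, served as the read-out following 72 h exposure (0.39–200 uM, 0.5% v/v DMSO).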

[15] = APR_HepG2_StressKinase_24hr: Apredica 24-hour HepG2 Assay for Stress Kinase (AID 2282922); settings: HepG2 stress kinase (phospho-c-Jun) imaging, actives raise or lower the signal
How it was run: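 HepG2 cells exposed 24 h to 0.39–200 uM compound in duplicate (0.5% v/v DMSO final). Cells fixed in 3.7% formaldehyde, permeabilized and immunostained for phospho-c-Jun; read by high-content fluorescence imaging, fitted bidirectionally against DMSO.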

[16] = APR_HepG2_MitoMass_72hr: Apredica 72-hour HepG2 Assay for Mitochondrial Mass (AID 2282924); settings: high-content imaging, actives raise or lower the signal;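 also: MitoTracker Red CMXRos stain intensity per cell imaged as mitochondrial mass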
How it was run: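 HepG2 cells dosed 72 hr at 0.39–200 uM (0.5% DMSO), in duplicate. MitoTracker Red CMXRos 250 nM loaded 30 min before formaldehyde fixation; high-content fluorescence imaging, bidirectional fit versus DMSO.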

[17] = APR_HepG2_p53Act_24hr: Apredica 24-hour HepG2 Assay for p53 Activation (AID 2282913); settings: high-content imaging, actives raise or lower the signal;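 also: p53 protein immunofluorescence averaged per cell in HepG2 with Hoechst nuclei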
How it was run: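 Fluorescence imaging of formaldehyde-fixed HepG2 cells labelled for p53 and with Hoechst, 24 h after dosing (0.39–200 uM, duplicate wells, 0.5% v/v DMSO). Signal fitted in both directions relative to DMSO.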

[18] = APR_HepG2_MitoMembPot_72hr: Apredica 72-hour HepG2 Assay for Mitochondrial Membrane Potential (AID 2282917); settings: imaging, actives raise or lower the signal
How it was run: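 HepG2 cells dosed 72 hr with compound at 0.39–200 uM in duplicate, 0.5% v/v DMSO final. Mitochondria stained with 250 nM MitoTracker Red CMXRos for 30 min before formaldehyde fixation, imaged by high-content fluorescence; bidirectional fit versus DMSO.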

[19] = APR_HepG2_p53Act_72hr: Apredica 72-hour HepG2 Assay for p53 Activation (AID 2282923); settings: high-content imaging, actives raise or lower the signal;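 also: average cellular p53 protein immunofluorescence intensity in HepG2 cells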
How it was run: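 HepG2 monolayers receive test compounds in duplicate at ten concentrations (0.39 through 200 uM) for 72 hr. They are then formaldehyde-fixed, antibody-labelled for p53, Hoechst-stained and imaged, with activity fitted bidirectionally versus DMSO.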

[20] = APR_HepG2_MicrotubuleCSK_72hr: Apredica 72-hour HepG2 Assay for Microtubule CSK Stabilty (AID 2282919); settings: HepG2 microtubule cytoskeleton, high-content imaging, actives raise or lower the signal
How it was run: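 HepG2 cells were exposed 72 hr to compound at 0.39–200 uM in duplicate (0.5% DMSO final), then fixed and permeabilized. Alpha-tubulin immunofluorescence was imaged by high-content microscopy, with bidirectional fitting against DMSO and taxol as positive control.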

Measured: AC50

OC[C@H]1O[C@@](CO)(O[C@H]2O[C@H](CO)[C@@H](O)[C@H](O)[C@H]2O)[C@@H](O)[C@@H]1O
inactive: [1] | [2] | [3] | [4] | [5] | [6] | [7] | [8] | [9] | [10] | [11] | [12] | [13] | [14] | [15] | [16]

O=C(O)c1ccc2c(c1)nc(C(=O)NC1CCN(C3CC3)CC1)n2Cc1cc(-c2ccc(Cl)s2)on1
inactive: [1] | [2] | [3] | [4] | [6] | [7] | [8] | [17] | [9] | [10] | [11] | [18] | [12] | [13] | [14] | [15] | [19] | [16]

NNC(=O)c1ccncc1
inactive: [1] | [2] | [3] | [4] | [6] | [7] | [8] | [17] | [9] | [10] | [11] | [13] | [14] | [15] | [19]

Cc1nc(-c2ccccn2)ncc1C(=O)Nn1cc(C)c2cc(F)ccc21
inactive: [1] | [3] | [11] | [18] | [13] | [14] | [15] | [16]
active: [2] 99.5 µM | [4] 88.7 µM | [6] 101 µM | [7] 100 µM | [8] 108 µM | [9] 162 µM | [10] 55.3 µM | [12] 72.2 µM

C=CCc1cc(S(=O)(=O)c2ccc(O)c(CC=C)c2)ccc1O
inactive: [1] | [3] | [7] | [18] | [14] | [15]
active: [2] 32 µM | [4] 97.8 µM | [6] 51.5 µM | [8] 52.7 µM | [9] 33.7 µM | [10] 73.2 µM | [11] 53.2 µM | [12] 71.3 µM | [13] 77.5 µM | [16] 58.5 µM

c1ccc2c(c1)-c1cccc3c1c-2cc1ccccc13
active: [4] 5.87 µM | [6] 15.5 µM | [7] 70.4 µM | [8] 8.67 µM | [9] 2.38 µM | [10] 7.58 µM | [11] 0.0391 µM | [16] 0.0391 µM
inactive: [1] | [2] | [3] | [18] | [12] | [13] | [14] | [15]

CC1(C)C(=O)N(Cl)C(=O)N1Cl
inactive: [1] | [2] | [3] | [4] | [6] | [7] | [8] | [17] | [9] | [10] | [11] | [13] | [14] | [15] | [19]

O=C1CN(N=Cc2ccc([N+](=O)[O-])o2)C(=O)N1
active: [4] 33.6 µM | [17] 58.6 µM | [10] 41.9 µM | [11] 65.2 µM | [12] 58.3 µM | [13] 56.7 µM | [19] 46.8 µM | [16] 90.5 µM
inactive: [1] | [6] | [7] | [8] | [14] | [15]

CCCCCCCC1CCC(=O)O1 (configuration not stated)
inactive: [1] | [4] | [6] | [7] | [8] | [17] | [10] | [11] | [12] | [13] | [14] | [15] | [19] | [16]

CC(C)c1nnc2ccc(-c3ocnc3-c3cc(F)ccc3F)cn12
active: [7] 0.0586 µM
inactive: [1] | [4] | [6] | [8] | [17] | [10] | [11] | [12] | [13] | [14] | [15] | [19] | [16]

O=C(O)[C@H](O)[C@@H](O)C(=O)O
inactive: [1] | [2] | [3] | [4] | [6] | [7] | [8] | [9] | [10] | [11] | [12] | [13] | [14] | [15] | [16]

O=C(NO)C1(NS(=O)(=O)c2ccc(Oc3ccc(F)cc3)cc2)CCOCC1
inactive: [1] | [2] | [3] | [4] | [6] | [7] | [8] | [9] | [12] | [20] | [13] | [14] | [15] | [16]
active: [10] 65.4 µM | [11] 100 µM

CC(C)CCCCCCOC(=O)C1CCCCC1C(=O)OCCCCCCC(C)C (configuration not stated)
inactive: [1] | [2] | [3] | [4] | [6] | [7] | [8] | [9] | [10] | [11] | [12] | [20] | [13] | [14] | [15] | [16]

CCOc1ccc2[nH]cc(C(=O)NCc3ccccc3)c(=O)c2n1
active: [1] 69 µM | [6] 104 µM | [10] 106 µM | [11] 105 µM | [12] 109 µM
inactive: [2] | [3] | [4] | [7] | [8] | [9] | [13] | [14] | [15] | [16]

C[C@@H](Oc1ccc(CNC(=O)c2cccnc2Oc2ccc3c(c2)OCO3)c(F)c1)C(=O)O
inactive: [1] | [2] | [3] | [4] | [6] | [8] | [9] | [10] | [11] | [12] | [20] | [13] | [14] | [15] | [16]
active: [7] 0.0391 µM
